4MU fluor – compound fluoresces in the 4-MU spectral region | compound autofluorescence, 340/450 nm, 4-MU equivalents; active compounds read high | max dye-equivalent concentration, M | actives 11% (n = 59,000) | AID 589; in the data active = max dye-equivalent concentration above about 10 nM; inconclusive = mostly about 1.1 nM to 9.6 nM
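Compounds in 100 mM Tris, pH 8.0, incubated 15 min at room temperature, then fluorescence read at 340 nm excitation/450 nm emission. Signal converted to 4-MU dye-equivalent concentration using an on-plate six-point 4-MU standard curve.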
HSD17B inhib – blocks hydroxysteroid 17-beta dehydrogenase activity; recombinant HSD17B10, NADH fluorescence kinetic; Q99714; Potency, µM (series often up to 57.1 µM), hits mostly inhibitors; actives 7.6% (n = 75,000);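 also: the protocol describes HADH2 (HSD17B10) and not the HSD17B4 of the title; nearly all actives have a fitted effect of over 70% in size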
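Enzyme plus compound, 15 min room temperature; substrate mix added (NAD+ 1 mM, beta-hydroxybutyryl-CoA 90 uM final); plates read kinetically for NADH fluorescence. HADH2 was His-tagged, E. coli-derived, 20 nM.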
A350 fluor – compounds fluorescent in Alexa 350 spectral region. Compound autofluorescence, 340/450 nm, Alexa 350 dye-equivalents; active compounds read high. max dye-equivalent concentration, M. actives 11% (n = 59,000). AID 590; in the data active = max dye-equivalent concentration above about 10 nM; inconclusive = mostly about 1.1 nM to 9.6 nM
CRE Fsk mod – CRE-bla signaling modulation under forskolin stimulation | actives 2.5% (n = 71,000) | Potency, µM (highest dose often 38.2 µM), usual class: activators | AID 662 | CHO CRE-bla reporter (cAMP response element driving beta-lactamase), forskolin EC10, beta-lactamase ratio; active = well fitted activation curve with a large enough effect in the signal ratio, with a control signal flat, not every such curve was filed as active; inconclusive = small, poorly fitted or top-dose-only effect, or effect the other way, or a change in a side signal; the % refers to the signal ratio
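Titrated compounds plus EC10 NKH 477 on CHO CRE-bla cells, 3 h, 37 °C. CCF4, 2 h RT. Ratio 460/530 nm → AC50.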
HADH2 inh – blocks human hydroxyacyl-CoA dehydrogenase type II; Q99714; recombinant HADH2, NADH fluorescence, beta-hydroxybutyryl-CoA; Potency, µM (series often up to 57.1 µM), usual class: inhibitors; actives 3.4% (n = 73,000); also: nearly all actives have a fitted effect of over 60% in size
Target sequence (Q99714 whole entry, looked up, one chain of several): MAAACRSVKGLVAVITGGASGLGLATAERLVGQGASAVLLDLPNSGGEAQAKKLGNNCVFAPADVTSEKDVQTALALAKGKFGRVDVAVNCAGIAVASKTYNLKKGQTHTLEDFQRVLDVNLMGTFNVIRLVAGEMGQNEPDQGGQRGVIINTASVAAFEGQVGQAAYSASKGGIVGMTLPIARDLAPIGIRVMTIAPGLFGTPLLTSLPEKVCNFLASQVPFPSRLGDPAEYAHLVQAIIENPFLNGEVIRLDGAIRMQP
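NADH fluorescence (ex 360/em 450 nm) read every 30 s for 4 min; activity taken as last-minus-first time point difference. Enzyme 20 nM, NAD+ 1 mM, beta-hydroxybutyryl-CoA 90 uM, pH 9.0 Tris buffer.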
AID923 – qHTS Assay for Allosteric/Competitive Inhibitors of Caspase-1: Spectroscopic Profiling in AFC Spectral Region | compound fluorescence, AFC spectral region (405/520 nm) | actives 1.1% (n = 75,000) | Potency, µM (series often up to 57.5 µM), usual class: activators | AID 923, 2007
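Compound autofluorescence profiled at 405 nm ex/520 nm em during kinetic caspase 1 run (50 nM enzyme, 5 uM Ac-WEHD-AFC, HEPES pH 7.5, 10 mM DTT). Titration up to 57 uM; baseline from regression intercept, normalized to AFC standard curve.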
Numbers stand for hits; . = inactive; ? = inconclusive; / = not tested or not shown; [ ] = dose if it differs, or a comment. This is a sample that favours compounds with a hit; in the whole collection about 14% have one here. Unless noted, calls follow the shape of the dose curve; as a rule, active = well fitted curve in the direction sought with a large enough effect; inconclusive = small, poorly fitted or top-dose-only effect, or another doubt; inactive = no such curve, though single readings can be large; an effect the other way counts as inactive or inconclusive.

SMILES | 4MU fluor | HSD17B inhib | A350 fluor | CRE Fsk mod | HADH2 inh | AID923
O=C(O)c1cc(NCc2cccs2)ccc1N1CCOCC1 | 1.6e-08M | ? | ? | ? | . | .
O=C(NCCO)c1cccc(S(=O)(=O)N2CCCCC2)c1 | 1.3e-08M | . | 1.6e-08M | . | ? | .
NCCC[C@@H](CC(=O)N[C@@H]1CCNC[C@H]1C(=O)N[C@H](CC(=O)N[C@@H](CCC(=O)O)CC(=O)O)Cc1c[nH]c2ccccc12)NC(=O)C[C@H](Cc1c[nH]c2ccccc12)NC(=O)[C@@H]1CNCC[C@H]1N | / | / | / | ? | . | /
Cc1ccc(-n2nnc3c(=O)n(CC(=O)N4CCCC4)cnc32)cc1 | . | . | . | ? | . | .
O=C(NC1CCCCCCC1)c1c(O)c2ccccc2[nH]c1=O | / | . | / | / | . | .
CCCCOc1ccc(C(=O)N2CCC(C)CC2)cc1 | . | . | . | . | . | .
Cc1ccc(-c2nc(CS(=O)CC(=O)NCCC(C)C)c(C)o2)cc1 (stereo not drawn) | / | . | / | . | . | .
Cc1ccc(Cn2ncc3c(N4CCN(Cc5ccc(Cl)cc5)CC4)ncnc32)cc1 | . | / | . | / | / | /
CCCCOc1ccc(C(=O)N2CCCC2C(=O)O)cc1 (stereo not drawn) | . | / | . | / | / | /
Cc1ccc(/C=c2\sc3nc(-c4ccco4)nn3c2=O)o1 | ? | 13µM | ? | . | 16µM | .
c1ccc2c(c1)[nH]c1c(N3CCOCC3)ncnc12 | / | ? | / | . | . | .
N#C/C(=C\c1ccc(O)c(O)c1)C(=O)OCCc1cccs1 | / | 16µM | / | . | 13µM | .
C[C@H](Br)C(=O)Nc1ccc(C(=O)O)c(O)c1 | . | .[11.4 µM] | . | .[7.6 µM] | .[11.4 µM] | .[11.5 µM]
COc1cc(OC)cc(C(=O)NCC2CCCO2)c1 (stereo not drawn) | / | . | / | / | . | .
Cc1csc(NC(=O)c2nc3nc(C)cc(C)n3n2)n1 | . | . | . | . | . | .
CCSc1nnc(NC(=O)c2nc(-c3ccccc3)n(-c3ccccc3)n2)s1 | 4.1e-08M | . | 5.7e-08M | . | . | .
CN(C(=O)CSc1nc(N)nn1-c1ccccc1)c1ccccc1 | / | . | / | . | . | .
CCCn1c(-c2ccc(F)cc2)nc2c(NCCCCN(C)C)nc(C)nc21 | / | 25µM | / | . | . | .
O=C(Cc1cccs1)Nc1ccccn1 | . | . | . | ? | . | .
Nc1ncnc2c1c(I)cn2C1OC(CO)C(O)C1O (stereo not drawn) | / | . | / | / | / | .
C=CCn1c(=O)c2c(C)c(C)sc2n2c(Nc3ccccc3)nnc12 | . | . | . | 3.2µM | . | .
CCCCOc1cccc(NC(=O)CSc2nccn2C)c1 | / | . | / | ? | .[11.4 µM] | .
CCOC(=O)Nc1cc(OC)c(OC)cc1Cc1nccc2cc(OC)c(OC)cc12 | . | . | . | 6.3µM | . | .
O=C(O)c1ccc(Cl)c(Cl)c1 | / | . | / | . | . | .
N#C/C(=C\c1ccc(O)c(O)c1)S(=O)(=O)c1ccccc1 | . | 25µM | . | . | ? | .
SMILES | 4MU fluor | HSD17B inhib | A350 fluor | CRE Fsk mod | HADH2 inh | AID923
O=C1C[C@@H](O)[C@@H](O)[C@@H]2[C@H]3C(=O)N(c4ccc(F)cc4F)C(=O)[C@@H]3CC[C@H]12 | / | .[11.4 µM] | / | / | .[11.4 µM] | .[11.5 µM]
N#C/C(=C\c1c(N2CCC(C(N)=O)CC2)nc2ccccn2c1=O)S(=O)(=O)c1ccccc1 | ? | / | 1e-08M | / | / | /
CCCCOc1ccc(C(=O)N2CCCCCC2)cc1 | 1.1e-07M | . | 8.8e-08M | ? | . | .
CS(=O)(=O)N(CC(=O)N1CCCCC1)c1sc2c(c1C#N)CCCC2 | . | . | . | . | . | .
CCOC(=O)N1CCC(NC(=O)CCc2c(C)nc3c(c(C)nn3C(C)(C)C)c2C)CC1 | . | . | . | . | . | .
CCC(C)[C@@H](NC(=O)OC(C)(C)C)c1nnc(S(=O)(=O)Cc2cccc(C)c2)o1 (stereo partly drawn) | . | . | . | ? | 2.5µM | .
O=C(Nc1nc(-c2cccs2)cs1)c1cccc(S(=O)(=O)N2CCCCC2)c1 | 2e-08M | ? | 2.8e-08M | . | ? | .
COc1cc(C(=O)Nc2nc(-c3cccs3)cs2)cc(OC)c1OC | ? | 32µM | ? | ? | ? | .
COc1ccccc1NC(=O)N1CCN(c2ncccn2)CC1 | . | . | . | . | . | .
Clc1ccc(Cc2noc(-c3cccs3)n2)cc1 | . | . | . | . | . | .
Cc1csc(NC(=O)c2ccccc2O)n1 | 1.3e-06M | 25µM | 1.7e-06M | . | 32µM | .
CCn1c(/C(C#N)=C(\O)CCc2ccccc2)nc2ccccc21 | . | . | . | ? | . | .
Cc1ccc(-n2ncc3c(=O)n(CC(=O)N4CCCCCC4)cnc32)cc1 | ? | 32µM | ? | ? | . | .
Cc1c[n+]([O-])n(-c2ccc(C(=O)O)cc2)n1 | 2.1e-08M | . | 2.4e-08M | ? | . | .
COc1ccc(CNC(=O)Nc2cccs2)cc1OC | . | . | . | . | . | .
O=S(=O)(Nc1ncnc2sc3c(c12)CCC3)c1ccc(Cl)s1 | ? | 25µM | ? | . | ? | .
CCCn1c(-c2ccc(F)cc2)nc2c(NCCN(C(C)C)C(C)C)nc(C)nc21 | / | 20µM | / | . | . | .
COc1ccc(Br)cc1/C=c1\sc2nc(-c3ccco3)nn2c1=O | . | 6.3µM | . | . | 20µM | .
CCc1nc(SCC(=O)N2CCC(C)CC2)c2c(=O)n(C)c(=O)n(C)c2n1 | / | . | / | 10µM | . | .
Cc1csc(NC(=O)c2nc(-c3ccccc3)n(-c3ccccc3)n2)n1 | 1.1e-08M | . | 1.4e-08M | . | . | .
CCCn1c(-c2ccc(F)cc2)nc2c(NCCN(C)C)nc(C)nc21 | / | 20µM | / | . | . | .
Cc1cccn2c(=O)c(/C=N/O)c(N3CCCCC3)nc12 | 1.3e-08M | . | 1.5e-08M | . | . | .
Cc1cccc(NC(=O)c2ccccc2O)c1C | / | ? | / | ? | .[11.4 µM] | .
CCOc1cc(S(=O)(=O)NC2CCCCCC2)ccc1F | 2.3e-06M | . | 3.4e-06M | . | ? | .
COCCN(CCOC)c1nc(C)nc2c1nc(-c1ccccc1)n2CCN1CCCC1 | / | 32µM | / | . | . | .
CC(C)(C)OC(=O)N[C@@H](Cc1ccccc1)c1nnc(S(=O)(=O)Cc2ccccc2)o1 | . | . | . | ? | 1.3µM | .

Source: PubChem
